An excerpt weighted towards active compounds, which were near 1.8% of everything screened.
NOD2-RIPK2 inh = NOD2-RIPK2 binding disruptors in cells, primary screen, fluorescence, CHO cells, BLA complementation; Receptor-interacting serine/threonine-protein kinase 2 (Homo sapiens), O43353; CCF4 ratio; inhibition, % at 4.98 µM; hit rate 0.38% among 360,000; AID 624267, 2012; in the data active means inhibition above about 21%;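 further: 0% = vehicle only and 100% = reference blocker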
TLR9-MyD88 block = inhibitors of TLR9-MyD88 association in cells, primary screen, cell-based, CHO, BLA complementation, fluorescence. CCF4 FRET ratio. inhibition, % at 4.98 µM. hit rate 0.21% among 340,000. AID 504734, 2011;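 active means inhibition above the mean over all tested compounds plus 3 SD, cut at about 21% in these data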;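 further: 0% = DMSO only wells and 100% = clavulanate BLA inhibitor control wells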
Mcl1-Bid inh = Mcl-1/Bid binding inhibitors, primary screen, biochemical, TR-FRET, 1536-well | Induced myeloid leukemia cell differentiation protein Mcl-1 (Homo sapiens), Q07820 | inhibition, % at 21.7 µM | hit rate 0.97% among 220,000 | TR-FRET Mcl-1/Bid-Dy647 peptide binding;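 active means compounds that cut the binding signal by more than half at the single screening dose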;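 further: His-tagged Mcl-1 with europium anti-His antibody binding Bid BH3 peptide; 0% = Mcl-1 plus peptide wells and 100% = peptide-only wells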
Mcl-1 Bim block = inhibitors of Bim peptide binding to Mcl-1, primary screen, biochemical, bead-based flow cytometry, multiplex; AID 1009, 2008; hit rate 0.1% among 190,000; Bim peptide-Mcl-1 binding; inhibition, % at 10 µM; Induced myeloid leukemia cell differentiation protein Mcl-1 (Homo sapiens), Q07820; in the data active means inhibition above about 40%;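 further: 0% = no compound tracer wells and 100% = peptide blocker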
Mcl1 Noxa PPI = Mcl-1/Noxa binding inhibitors, primary screen, biochemical, TR-FRET, 1536-well | Induced myeloid leukemia cell differentiation protein Mcl-1 (Homo sapiens), Q07820 | TR-FRET Mcl-1/Noxa peptide binding, 2 h | inhibition, % at 21.7 µM | hit rate 1.5% among 220,000 | AID 1022, 2008;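 active means compounds that cut the protein-peptide binding signal by more than 50% relative to plate controls in a single-dose test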;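 further: His-tagged Mcl-1 with rhodamine Noxa BH3 peptide and terbium anti-His antibody; 0% = Mcl-1 plus Noxa peptide wells and 100% = peptide-only wells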
TLR4-MyD88 BLA = inhibitors of TLR4-MyD88 association in cells, primary screen, cell-based, HeLa CL3-4, BLA complementation, FRET ratio. hit rate 0.18% among 200,000. inhibition, % at 8.4 µM. HeLa CL3-4 TLR4/MyD88 BLA complementation; in the data active means inhibition above about 25%;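 further: 0% = vehicle and 100% = reference inhibitor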
* hit, by the source's call; . = not tested or not shown.

SMILES	NOD2-RIPK2 inh	TLR9-MyD88 block	Mcl1-Bid inh	Mcl-1 Bim block	Mcl1 Noxa PPI	TLR4-MyD88 BLA
COc1ccc(Cc2nc(-c3ccc(Br)cc3)no2)cc1	0.9	5.1	-5.7	1.0	57.7*	15.9
Cc1nc(COC(=O)c2cc(O)c3ccccc3c2O)cs1	2.4	-5.4	93.8*	0.0	104.2*	3.0
N#CC1=C(N)N2C(=C(C#N)C1c1ccc(Br)cc1)Nc1ccccc12 (stereo not drawn)	.	.	51.3*	-5.0	49.8	11.4
Cc1csc2ncnc(N3CCN(C(=S)Nc4ccc(F)cc4F)CC3)c12	-3.9	.	89.7*	.	10.8	.
CCOc1ccc(N2C(=O)/C(=C\c3ccc(O)c(OC)c3)S(=O)(=O)C2c2cccc([N+](=O)[O-])c2)cc1 (stereo not drawn)	-15.7	-3.9	33.7	2.0	71.5*	-9.4
Cc1c(Cl)cnc(NC(=O)COC(=O)c2ccc([N+](=O)[O-])s2)c1Cl	3.6	-10.7	6.5	-4.0	93.9*	-2.0
CCCc1cc(=O)n2[nH]c(-c3ccc(Cl)cc3)cc2n1	1.1	-1.7	.	.	.	.
Nc1c(C(=O)NCc2ccc(Cl)cc2)sc2nc3c(c(C(F)(F)F)c12)CCC3	-11.1	7.2	-10.3	-4.0	-18.3	11.4
COc1cc2[nH]c(=S)nc(Nc3ccc(NC(C)=O)cc3)c2cc1OC	-3.0	-9.6	-78.9	33.0	78.4*	5.6
CCN(CC)c1ccc(-c2sc(Nc3ccccc3)n[n+]2-c2ccc(F)cc2)cc1	10.4	11.0	.	.	.	.
C/C=C/C=C/C(=O)N1CC[C@]23c4ccccc4N[C@H]4N(C)c5cccc6c5[C@]42CCN([C@H]6C2OC2(C)C)[C@H]13 (stereo partly drawn)	-0.8	-8.3	-108.8	.	63.9*	.
Cc1cc(C)nc(NC(=O)c2c(-c3c(Cl)cccc3Cl)noc2C)n1	-4.5	-4.9	-23.7	-3.0	-10.1	13.0
COc1ccc(-c2nc3ccc(C)cn3c2Cc2ccsc2)cc1OC	3.9	.	.	.	.	.
COc1ccc(S(=O)(=O)N2CCCCC2)cc1NC(=O)c1ccc(OC)c(OC)c1	3.3	2.8	.	.	.	.
CCOc1ccc2ccccc2c1/C=N/NC(=O)c1ccncc1	-2.7	2.6	.	.	.	.
O=C(COC(=O)c1ccccn1)NC1CCCCC1	-13.3	12.6	2.3	66.0*	3.1	-12.2
Cc1nn(Cc2c(F)c(F)c(F)c(F)c2F)c(C)c1NC(=O)c1nn(C)c(C)c1Br	2.1	-2.7	.	.	.	.
CCCOC(=O)c1cc(-c2ccc(/C=C3/C(=O)N(C)C(=O)C(C#N)=C3C)o2)ccc1Cl	-9.6	-9.1	.	.	.	-5.3
Cc1cc(=O)c2cc3nc(-c4cccnc4)oc3c(Br)c2o1	.	.	-51.9	.	53.9*	.
Cc1nn(Cc2ccccc2)c(C)c1NC(=O)CSc1nc2c(c(C(F)(F)F)n1)CCc1ccccc1-2	-1.5	-6.2	63.6*	3.0	-14.9	-16.3
Cn1c(-c2ccccc2)c(C(=O)CCl)c2ccccc21	-1.7	-0.1	-22.5	0.0	70.4*	18.8
COc1ccccc1C1C=C(c2ccc(Cl)cc2)Nc2nc(NS(C)(=O)=O)nn21 (stereo not drawn)	.	.	-13.8	-1.0	-7.0	5.2
C#CCOCCOCCOCCNc1nc(N2CCN(C(=O)CCCCCCCCCCNC(=O)[C@H](CCCCN)n3cc(C)nn3)CC2)nc(N2CCN(C(=O)CCCCCCCCCCNC(=O)[C@@H]([C@H](C)CC)n3cc(CCCCCN)nn3)CC2)n1	50.4*	22.9*	.	.	.	.
Cc1ccc(C(=O)Nc2nnc(S(=O)(=O)Nc3ccccc3C)s2)cc1C	5.4	3.6	.	.	.	.
CCOC(=O)C(NC(C)=O)(Nc1ccc(S(=O)(=O)Nc2cc(C)on2)cc1)C(F)(F)F (stereo not drawn)	3.7	-2.6	3.5	-1.0	22.8	3.3
SMILES	NOD2-RIPK2 inh	TLR9-MyD88 block	Mcl1-Bid inh	Mcl-1 Bim block	Mcl1 Noxa PPI	TLR4-MyD88 BLA
O=C(C[n+]1ccc(-c2nnc3n2CCCCC3)cc1)c1ccc(Cl)cc1	-8.7	4.2	-3.2	.	-13.9	.
C[C@H](NC(=O)C1CCN(C(=O)[C@@H]2CCCN2C(=O)OC(C)(C)C)CC1)C(=O)NCc1ccc(F)cc1	-7.4	.	.	.	.	.
O=C(CSc1n[nH]c(-c2cccnc2)n1)Nc1ccccc1C(F)(F)F	-9.9	-6.2	.	.	.	.
O=C(CCS(=O)(=O)c1ccc(Br)s1)NC1CCCCCC1	3.4	8.8	78.1*	-2.0	-8.4	1.8
Nc1c(Br)cc2c([nH]c(=O)c3ccccc32)c1Br	15.5	3.4	.	.	.	.
CCN(CC)C(=O)c1c[nH]c2ccc(S(=O)(=O)Nc3cc(C)cc(C)c3)cc2c1=O	-8.1	-3.0	54.6*	-2.0	23.5	11.0
CCOC(=O)c1c(S(=O)(=O)NCC(C)c2ccccc2)c(C)n(C)c1C (stereo not drawn)	1.8	8.0	.	.	.	.
C[C@@H](NC(=O)c1nc[nH]c1C(=O)NCc1ccccc1)c1ccccc1	2.5	5.4	.	.	.	.
COc1cc(/C=N/NC(=O)c2cccnc2)ccc1OC(=O)c1ccc([N+](=O)[O-])cc1	-4.3	0.2	34.2	1.0	58.1*	14.3
CCCc1nnc(NC(=O)c2nc(S(=O)(=O)Cc3cccc(C)c3)ncc2Cl)s1	19.6	1.0	.	.	.	.
CCOC(=O)c1nn(-c2ccccc2)c(C#N)c1N	-8.9	0.5	-29.2	41.0*	2.5	14.2
O=C1c2cccc3cc([N+](=O)[O-])cc(c23)C(=O)N1/N=C/c1ccc(O)cc1O	-2.2	9.0	97.8*	.	89.6*	.
Cc1cc(C)n(-c2nc3ccccc3c(=O)n2OCC#N)n1	1.5	-4.0	.	.	.	.
COc1ccccc1NS(=O)(=O)c1cccc(NC(=O)C2CC2)c1	2.4	4.6	.	.	.	.
N#C/C(=C\Nc1ccc2cn[nH]c2c1)c1nc(-c2ccc(Cl)cc2)cs1	-6.3	-2.4	58.1*	1.0	52.7*	11.7
O=C(NC(Cc1ccc(O)cc1)C(=O)N=Nc1c(O)[nH]c2ccccc12)c1ccccc1 (stereo not drawn)	-10.4	-3.9	.	.	.	.
Cc1c(C(=O)Nc2ccccc2)cn2c(nc3ccccc32)c1C#N	-1.4	4.0	-1.8	11.0	-6.1	-1.6
CCOC(=O)C1=C(O)/C(=C\c2ccc(CNS(=O)(=O)c3ccc(Br)cc3)o2)N=C1C	-3.4	10.9	-65.2	-1.0	57.0*	-0.5
N#Cc1c(-c2ccccc2)nc(SCC(=O)Nc2ccc(OC(F)(F)Cl)cc2)[nH]c1=O	0.7	6.8	.	.	.	.
Fc1ccccc1NC(=S)N1CCOCC1	-8.5	4.5	.	.	.	.
CCOC(CCNC(=O)c1cn(CC(C)C)c(=O)c2c1c1ccccc1n2C)OCC	-2.6	9.0	.	.	.	.

Compound activity deposited in PubChem by several laboratories.
